# Source: PubChem BioAssay (EPA / NIEHS)
# Active and inactive are the calls of the source. Rule for the calls: active = hit-call score of the fitted dose curve at least 0.9, where 1 is the maximum; inactive = score below 0.9.
# Read-out: HGF (gene 3082)
# Assay: LTEA_HepaRG_HGF: Life Technologies and Expression Analysis (LTEA) Assay for Hepatocyte Growth Facto (HGF) using HepaRG (AID 2283505)
# Details: mRNA level, 48 h; actives raise or lower the signal
# Protocol: LTEA_HepaRG is a cell based, multiplexed-readout assay that uses HepaRG, a human liver cell line, with measurements taken at 48 hours after chemical dosing on a 96-well plate.LTEA_HepaRG_HGF is one of 102 assay component(s) measured in the LTEA HepaRG cell culture assay. It is a marker of Cell proliferation, survival, death.Data from the assay component LTEA_HepaRG_HGF was analyzed into 1 endpoint. This assay endpoint, LTEA_HepaRG_HGF, was analyzed with bidirectional fitting relative to DMSO as the negative control and baseline of activity. Using a type of inducible reporter, measures of mRNA induction for gain or loss-of-signal activity can be used to understand regulation of transcription factor activity. To generalize the intended target to other relatable targets, this assay endpoint is annotated to the growth factor intended target family, where the subfamily is hepatocyte growth factor.
# A total of 1060 chemcials from the ToxCast library were tested in eight-point concentration-response experiments. Cell culture and cytotoxicity assays were conducted at Thermo Fisher Scientific's Custom Services facility (Madison, WI). A single lot of human HepaRG cells (Thermo Fisher Scientific, Frederick, MD) was used for the cell culture experiments. 96-well format collagen type I coated plates of human HepaRG cells were prepared using established methods. Briefly, cryopreserved HepaRG cells were thawed, plated at a density of approximately 100,000 cells/well in HepaRG Thaw, Plate, and General Purpose media (HPRG770, Thermo Fisher Scientific), and incubated for 48 hours. 0.5% DMSO was selected as vehicle control to balance the requisite need of DMSO in HepaRG cultures to maintain differentiation (for example, baseline metabolism, proportions of hepatocytes vs. cholangiocytes), while enabling further hepatic receptor pathway activation (for example, PXR and CAR) in response to chemical exposure. 48 hours after plating, the culture medium was replaced with HepaRG Serum-Free Incudtion Media. Cells were exposed to each test chemical in duplicate and maintained in CO2 incubators for another 48 hours. Chemical plates were thawed to room temperature and 200x concentrations of treatment groups were prepared. 8-point conentration-reponse curves were made with the highest exposure at 100 uM, followed by half-log dilutions, all in 0.5% DMSO. Each test plate contained variouse controls, induction positive controls (1mM phenobarbital), cytotoxicity positive controls ([…] aflatoxin B1), vehicle controls (0.5% DMSO), and total lysis controls (0.5% DMSO). Cell morphology images were taken using an Essen IncuCyte FLR automated microscope, with six 96-well plates imaged in about 24 minutes. Images were captured and exported and JPEG files. Spent culture media was transfered to black-well plates for the LDH assay, and remaining media was sorted at -80 C for later use. Cells were treated with RLT buffer and frozen until shipped for gene expression analysis. Total RNA was isolated from the cell suspension in 75 uL of Buffer RLT (Qiagen, Germantown, MD 20874) by Quintiles/Expression Analysis (Durham, NC) using a custom isolation procedure. Total RNA from each plate well was transferred to a preamplification plate. Fluidigm's 96.96 Dynamic ArrayTM (Fluidigm, Amsterdam, the Netherlands) technology was used for gene expression analyses by quantitative reverse transcription polymerase chain reaction (qRT-PCR, performed by Quintiles/Expression Analysis, Durham, NC)89. Standard TaqManTM Assays (Applied Biosystems/ThermoFisher Scientific, Foster City, CA) were used to assess the expression of 93 genes selected based on their selectivity and sensitivity to important hepatic receptors known to be modulated by environmental chemicals; importance in human hepatocyte functionality; and hepatotoxicity. […]
SMILES,outcome,AC50
COC(=O)NS(=O)(=O)c1ccc(N)cc1,inactive,
N#Cc1c(Cl)cccc1Cl,inactive,
CCOc1cc(C(C)(C)C)ccc1C1COC(c2c(F)cccc2F)=N1 (stereo not given),inactive,
CC(C)N1C(=O)N(c2ccccc2)CSC1=NC(C)(C)C,inactive,
COc1cc(Cl)c(OC)cc1Cl,inactive,
C=CCOC(=O)C(C)(C)OC(=O)c1cc(-n2c(=O)cc(C(F)(F)F)n(C)c2=O)ccc1Cl,inactive,
COC(=O)NC(=S)Nc1ccccc1NC(=S)NC(=O)OC,inactive,
CCCCC(C#N)(Cn1cncn1)c1ccc(Cl)cc1 (stereo not given),inactive,
CC(C)(C)C(=O)C(Oc1ccc(Cl)cc1)n1cncn1 (stereo not given),inactive,
CCCC(=NOCC)C1=C(O)CC(CC(C)SCC)CC1=O (stereo not given),inactive,
CCNP(=S)(OC)O/C(C)=C/C(=O)OC(C)C (stereo not given),inactive,
Cn1c(-c2ccccc2)cc(-c2ccccc2)[n+]1C,inactive,
CC(C)Oc1cccc(NC(=O)c2ccccc2C(F)(F)F)c1,inactive,
CCOc1nc(C(Cl)(Cl)Cl)ns1,,1.21 µM (active)
C=C(C)CN(CC)c1c([N+](=O)[O-])cc(C(F)(F)F)cc1[N+](=O)[O-],inactive,
O=C(Nc1ccccc1-c1ccc(Cl)cc1)c1cccnc1Cl,inactive,
CCNC(=O)NC(=O)C(C#N)=NOC,inactive,
Nc1c(Cl)c(Cl)nc(C(=O)O)c1Cl,inactive,
Clc1cccc(C(Cl)(Cl)Cl)n1,inactive,
CC1(C)CON(Cc2ccccc2Cl)C1=O,inactive,

SMILES,outcome,AC50
COP(=S)(OC)Oc1ccc([N+](=O)[O-])c(C)c1,inactive,
COCc1cnc(C2=NC(C)(C(C)C)C(=O)N2)c(C(=O)O)c1 (stereo not given),inactive,
CCOc1nc(F)cc2nc(S(=O)(=O)Nc3c(Cl)cccc3Cl)nn12,inactive,
CC(C)N1C(=O)c2ccccc2NS1(=O)=O,inactive,
COCC(C)N(C(=O)CCl)c1c(C)csc1C (stereo not given),inactive,
COP(=O)(OC)O/C(C)=C/C(=O)N(C)C,inactive,
Cc1cnc(C2=NC(C)(C(C)C)C(=O)N2)c(C(=O)O)c1 (stereo not given),inactive,
CC(C)Nc1nc(Cl)nc(NC(C)C)n1,inactive,
CCCCC(O)(Cn1cncn1)c1ccc(Cl)cc1Cl (stereo not given),,75.3 µM (active)
CSC(=O)c1c(C(F)F)nc(C(F)(F)F)c(C(=O)SC)c1CC(C)C,inactive,
Nc1cnn(-c2ccccc2)c(=O)c1Cl,inactive,
COC(=O)N(C(=O)N1CO[C@@]2(C(=O)OC)Cc3cc(Cl)ccc3C2=N1)c1ccc(OC(F)(F)F)cc1,inactive,
CC1(C)C(C=C(Cl)Cl)C1C(=O)OC(C#N)c1cccc(Oc2ccccc2)c1 (stereo not given),inactive,
CC(C)NC(=O)N1CC(=O)N(c2cc(Cl)cc(Cl)c2)C1=O,inactive,
CCN(CC)C(=O)C(C)Oc1cccc2ccccc12 (stereo not given),inactive,
COC(=O)c1c(C(F)F)nc(C(F)(F)F)c(C2=NCCS2)c1CC(C)C,inactive,
CN=C=S,inactive,
CC1(C)CCC(=Cc2ccc(Cl)cc2)C1(O)Cn1cncn1 (stereo not given),inactive,
COCC(=O)N(c1c(C)cccc1C)C(C)C(=O)OC (stereo not given),inactive,
CCOP(=S)(OCC)Oc1nc(Cl)n(C(C)C)n1,inactive,
